# According to PubChem BioAssay (Tox21):
# “And” between values parts separate entries of the source, which are not always exact repeats. Equal values may be shown once. Unmarked numbers belong to inactive results. Records with an inconclusive call do not appear. A call without a number means that no potency is given here. The source made the active and inactive calls. Calls follow the shape of the dose curve; as a rule, active = well fitted curve in the direction sought with a large enough effect in the repeat runs; inconclusive = weak or mixed curves; inactive = no such curve, though single readings can be large; an effect the other way counts as inactive or inconclusive.
# Experiments:
# [1] = Human pregnane X receptor (PXR) small molecule agonists, qHTS cell viability counter screen (AID 1346977); also: nearly all actives have a fitted effect of over 50% in size; also: potency is read from the fitted curve at half-maximal effect
# Outline: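 Readout is CellTiter-Fluor fluorescence from PXR-Luc HepG2 cells. Plated cells rested 5hr, then were treated with compounds for 24hr at 37C and 5% CO2, with reagent present during the last hour.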
# [2] = Caspase-3/7 induction in HepG2 cells by small molecules, qHTS assay (AID 1346978); also: nearly all actives have a fitted effect of over 15% in size
# Outline: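 Wild-type HepG2 cells, 2,000/well, settled 5 hr at 37 C and 5% CO2, then compound-treated for 17 hr; caspase-3/7 activity read by luminescent Caspase-Glo 3/7 after 30 min at room temperature.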
# [3] = Caspase-3/7 induction in CHO-K1 cells by small molecules, qHTS assay (AID 1346980); also: nearly all actives have a fitted effect of over 15% in size
# Outline: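 Wild-type CHO-K1 cells exposed to compounds for 17hr at 37 C, 5% CO2. Caspase-3/7 activity then measured by Caspase-Glo 3/7 luminescence after 30min at room temperature.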
# [4] = target: Nuclear receptor subfamily 1 group I member 2 (Rattus norvegicus) (UniProt Q9R1A7); assay: Rat pregnane X receptor (rPXR) activation by small molecules, qHTS assay (AID 1346983); conditions: rPXR luciferase reporter cells, One-Glo luminescence, 24 h; max activation: stronger effect = higher value; also: nearly all actives have a fitted effect of over 20% in size
# Outline: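 Cell-based rPXR activation assay: rPXR cells, 2,000 per well, rested 5hr at 37 C, then exposed to compounds in DMSO for 24 hr at 37 C. Luciferase activity read by One-Glo luminescence after 30 min at room temperature.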
# [5] = target: Nuclear receptor subfamily 1 group I member 2 (Homo sapiens) (UniProt O75469); assay: CYP3A4 induction through human pregnane X receptor (PXR) by small molecules, qHTS assay (AID 1346984); also: nearly all actives have a fitted effect of over 40% in size
# Outline: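 Read-out is luminescence after One-Glo addition, following a 3 hr, 37C incubation with Luciferin-IPA CYP3A4 substrate (3uM final). Before that, compounds were on DPX-2 cells (HepG2 co-transfected with PXR element plus CYP3A4-promoter luciferase) for 24 hr at 37C.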
# [6] = target: Nuclear receptor subfamily 1 group I member 2 (Homo sapiens) (UniProt O75469); assay: Human pregnane X receptor (PXR) activation by small molecules, qHTS assay (AID 1346985); also: nearly all actives have a fitted effect of over 40% in size; also: potency is read from the fitted curve at half-maximal effect
# Outline: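 DPX-2 cells (HepG2 co-transfected with a PXR response element and a CYP3A4-promoter luciferase construct) were seeded at 2,000 per well, rested 5 hr at 37C, then exposed to DMSO-dissolved compounds for 24 hr. Activation was read as luciferase luminescence.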
# [7] = target: Cytochrome P450 2D6 (Homo sapiens) (UniProt P10635); assay: Cytochrome P450 Family 2 Subfamily D Member 6 (CYP2D6) small molecule antagonists: luciferase reporter qHTS assay (AID 1671196); also: nearly all actives have a fitted effect of over 50% in size; also: potency is read from the fitted curve at half-maximal effect
# Outline: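 CYP2D6 activity was followed as luminescence from its luciferin product after a 1 h NADPH-driven reaction at room temperature. Enzyme-substrate mix and compound were pre-incubated for 10 min, and the signal was read 20 min after adding detection reagent.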
# [8] = target: Cytochrome P450 2C19 (Homo sapiens) (UniProt P33261); assay: Cytochrome P450 Family 2 Subfamily C Member 19 (CYP2C19) small molecule antagonists: luciferase reporter qHTS assay (AID 1671197); also: nearly all actives have a fitted effect of over 65% in size; also: potency is read from the fitted curve at half-maximal effect
# Outline: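 Compounds were tested on CYP2C19 activity via proluciferin conversion to luciferin. The 37C, 1 h reaction followed NADPH addition; detection reagent stopped it.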
# [9] = target: Cytochrome P450 2C9 (Homo sapiens) (UniProt P11712); assay: Cytochrome P450 Family 2 Subfamily C Member 9 (CYP2C9) small molecule antagonists: luciferase reporter qHTS assay (AID 1671198); also: nearly all actives have a fitted effect of over 50% in size; also: potency is read from the fitted curve at half-maximal effect
# Outline: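 P450-Glo proluciferin substrate with CYP2C9 enzyme; 10 min RT preincubation, then NADPH regeneration 1 h at 37C; luciferin detection reagent 20 min RT, luminescence in relative luminescence units.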
# [10] = target: Voltage-gated inwardly rectifying potassium channel KCNH2 (Homo sapiens) (UniProt Q12809); assay: Human Ether-a-go-go-Related Gene (hERG) channel small molecule antagonists: fluorescence cell-based qHTS assay (AID 1671200); also: nearly all actives have a fitted effect of over 50% in size; also: potency is read from the fitted curve at half-maximal effect
# Outline: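 Measured: Tl+ flux via fluorescence (480/540 nm) in hERG-expressing U2OS cells after 1 h dye loading at room temperature.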
# [11] = Caspase-3/7 induction in HepG2 cells by small molecules, qHTS cell viability counter screen (AID 1346981); also: series mostly up to about 92 µM; nearly all actives have a fitted effect of over 30% in size
# Outline: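 CellTiter-Fluor fluorescence measured viability in the same wells used for Caspase-Glo 3/7. HepG2 (wild type) at 2,000 cells/well were pre-incubated 5 hr, dosed, and given reagent at 16 hr, with 1 hr further at 37C.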
# [12] = target: Nuclear receptor subfamily 1 group I member 2 (Homo sapiens) (UniProt O75469); assay: Human pregnane X receptor (PXR) small molecule agonists, qHTS assay (AID 1346982); also: nearly all actives have a fitted effect of over 35% in size; also: potency is read from the fitted curve at half-maximal effect
# Outline: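 Agonist mode: luminescence from ONE-Glo after 24 h compound exposure at 37C in HepG2 cells carrying hPXR-responsive CYP3A4 luciferase, plated in charcoal-stripped serum medium 5 h beforehand.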
# [13] = target: Cytochrome P450 1A2 (Homo sapiens) (UniProt P05177); assay: Cytochrome P450 Family 1 Subfamily A Member 2 (CYP1A2) small molecule antagonists: luciferase reporter qHTS assay (AID 1671199); also: nearly all actives have a fitted effect of over 50% in size; also: potency is read from the fitted curve at half-maximal effect
# Outline: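 Luminescence from luciferin formed by CYP1A2 from a proluciferin substrate, read 20 min after detection reagent. Compound was pre-incubated 10 min with enzyme-substrate, and reaction started with NADPH regeneration solution for 1 h at room temperature; furafylline control.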
# [14] = target: Cytochrome P450 3A4 (Homo sapiens) (UniProt P08684); assay: Cytochrome P450 Family 3 Subfamily A Member 4 (CYP3A4) small molecule antagonists: luciferase reporter qHTS assay (AID 1671201)
# Outline: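 Setup: enzyme-substrate mix, compound pin transfer, 10 min RT. Reaction: NADPH regeneration solution, 1 h RT. Readout: detection reagent stops turnover, luminescence measured after 20 min, expressed in relative luminescence units.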
# [15] = Caspase-3/7 induction in CHO-K1 cells by small molecules, qHTS cell viability counter screen (AID 1346979); also: nearly all actives have a fitted effect of over 35% in size
# Outline: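 To flag cytotoxic compounds, treated CHO-K1 wild-type cells were given CellTiter-Fluor at 16hr and read fluorescently after 1hr at 37C; the caspase-3/7 luminescence was measured in these same wells.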
# Sequence of Nuclear receptor subfamily 1 group I member 2 (Homo sapiens) (O75469 whole entry, looked up): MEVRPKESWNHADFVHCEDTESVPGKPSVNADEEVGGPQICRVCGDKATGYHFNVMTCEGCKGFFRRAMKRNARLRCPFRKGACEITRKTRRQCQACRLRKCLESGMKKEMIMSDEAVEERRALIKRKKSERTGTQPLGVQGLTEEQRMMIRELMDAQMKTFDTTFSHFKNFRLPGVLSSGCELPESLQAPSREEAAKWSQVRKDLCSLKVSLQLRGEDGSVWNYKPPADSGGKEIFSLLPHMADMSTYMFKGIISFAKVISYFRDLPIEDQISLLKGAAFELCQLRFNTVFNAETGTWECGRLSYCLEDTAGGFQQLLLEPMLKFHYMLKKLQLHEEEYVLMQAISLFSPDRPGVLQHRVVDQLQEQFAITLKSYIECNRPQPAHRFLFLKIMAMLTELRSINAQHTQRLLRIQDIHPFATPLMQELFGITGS
# Sequence of Voltage-gated inwardly rectifying potassium channel KCNH2 (Homo sapiens) (Q12809 whole entry, looked up): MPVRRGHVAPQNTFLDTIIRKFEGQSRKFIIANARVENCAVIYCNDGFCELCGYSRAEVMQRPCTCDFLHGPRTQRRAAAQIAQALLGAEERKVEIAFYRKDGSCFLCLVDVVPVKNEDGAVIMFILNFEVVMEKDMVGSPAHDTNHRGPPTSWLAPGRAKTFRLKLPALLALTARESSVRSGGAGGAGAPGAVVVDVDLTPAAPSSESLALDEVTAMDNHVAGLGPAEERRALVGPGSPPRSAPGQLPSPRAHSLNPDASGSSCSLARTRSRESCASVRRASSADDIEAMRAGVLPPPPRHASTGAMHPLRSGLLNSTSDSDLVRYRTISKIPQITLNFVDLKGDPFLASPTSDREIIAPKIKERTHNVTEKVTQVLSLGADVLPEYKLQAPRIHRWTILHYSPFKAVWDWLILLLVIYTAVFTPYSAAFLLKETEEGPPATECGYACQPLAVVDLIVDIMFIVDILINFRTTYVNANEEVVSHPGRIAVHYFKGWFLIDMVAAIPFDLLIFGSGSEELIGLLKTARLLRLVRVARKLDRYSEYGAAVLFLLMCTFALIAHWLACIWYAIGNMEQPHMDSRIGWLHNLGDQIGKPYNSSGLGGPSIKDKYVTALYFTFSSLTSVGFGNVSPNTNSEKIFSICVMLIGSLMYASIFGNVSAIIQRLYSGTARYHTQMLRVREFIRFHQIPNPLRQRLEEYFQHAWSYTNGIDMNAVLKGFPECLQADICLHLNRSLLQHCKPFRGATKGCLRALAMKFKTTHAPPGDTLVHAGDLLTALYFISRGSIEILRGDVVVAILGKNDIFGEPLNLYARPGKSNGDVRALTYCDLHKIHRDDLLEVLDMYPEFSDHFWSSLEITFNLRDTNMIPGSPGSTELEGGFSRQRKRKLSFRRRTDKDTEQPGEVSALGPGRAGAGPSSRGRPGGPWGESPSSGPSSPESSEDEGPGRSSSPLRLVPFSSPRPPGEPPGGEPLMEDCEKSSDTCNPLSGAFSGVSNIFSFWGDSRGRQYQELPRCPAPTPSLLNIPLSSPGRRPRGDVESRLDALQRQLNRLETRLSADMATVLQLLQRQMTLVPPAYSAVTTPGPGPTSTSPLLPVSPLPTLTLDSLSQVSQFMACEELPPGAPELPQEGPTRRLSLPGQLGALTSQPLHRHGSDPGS
# Sequence of Nuclear receptor subfamily 1 group I member 2 (Rattus norvegicus) (Q9R1A7 whole entry, looked up): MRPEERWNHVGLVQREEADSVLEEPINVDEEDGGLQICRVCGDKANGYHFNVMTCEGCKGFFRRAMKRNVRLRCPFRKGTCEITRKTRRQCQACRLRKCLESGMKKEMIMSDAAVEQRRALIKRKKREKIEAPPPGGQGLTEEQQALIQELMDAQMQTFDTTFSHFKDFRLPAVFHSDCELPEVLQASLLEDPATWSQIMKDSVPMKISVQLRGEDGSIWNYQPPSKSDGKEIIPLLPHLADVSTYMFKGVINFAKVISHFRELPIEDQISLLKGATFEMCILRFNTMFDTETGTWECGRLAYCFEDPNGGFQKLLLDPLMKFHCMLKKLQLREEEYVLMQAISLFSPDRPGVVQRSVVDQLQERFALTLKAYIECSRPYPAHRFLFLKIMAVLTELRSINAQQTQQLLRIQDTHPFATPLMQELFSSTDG
# Sequence of Cytochrome P450 2D6 (Homo sapiens) (P10635 whole entry, looked up): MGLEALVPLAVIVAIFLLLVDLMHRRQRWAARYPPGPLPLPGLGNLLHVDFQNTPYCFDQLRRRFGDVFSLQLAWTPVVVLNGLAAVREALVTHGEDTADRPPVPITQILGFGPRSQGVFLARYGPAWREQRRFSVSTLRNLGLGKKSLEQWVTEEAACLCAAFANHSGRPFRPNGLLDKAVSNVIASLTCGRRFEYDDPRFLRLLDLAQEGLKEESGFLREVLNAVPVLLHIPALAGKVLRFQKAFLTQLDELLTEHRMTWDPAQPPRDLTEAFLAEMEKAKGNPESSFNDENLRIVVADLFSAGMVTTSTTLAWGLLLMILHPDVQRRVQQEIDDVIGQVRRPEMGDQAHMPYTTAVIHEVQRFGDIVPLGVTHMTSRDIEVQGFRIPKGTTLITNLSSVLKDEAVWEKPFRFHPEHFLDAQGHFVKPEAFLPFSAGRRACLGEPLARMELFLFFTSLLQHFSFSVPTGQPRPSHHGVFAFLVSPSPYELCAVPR
# Sequence of Cytochrome P450 1A2 (Homo sapiens) (P05177 whole entry, looked up): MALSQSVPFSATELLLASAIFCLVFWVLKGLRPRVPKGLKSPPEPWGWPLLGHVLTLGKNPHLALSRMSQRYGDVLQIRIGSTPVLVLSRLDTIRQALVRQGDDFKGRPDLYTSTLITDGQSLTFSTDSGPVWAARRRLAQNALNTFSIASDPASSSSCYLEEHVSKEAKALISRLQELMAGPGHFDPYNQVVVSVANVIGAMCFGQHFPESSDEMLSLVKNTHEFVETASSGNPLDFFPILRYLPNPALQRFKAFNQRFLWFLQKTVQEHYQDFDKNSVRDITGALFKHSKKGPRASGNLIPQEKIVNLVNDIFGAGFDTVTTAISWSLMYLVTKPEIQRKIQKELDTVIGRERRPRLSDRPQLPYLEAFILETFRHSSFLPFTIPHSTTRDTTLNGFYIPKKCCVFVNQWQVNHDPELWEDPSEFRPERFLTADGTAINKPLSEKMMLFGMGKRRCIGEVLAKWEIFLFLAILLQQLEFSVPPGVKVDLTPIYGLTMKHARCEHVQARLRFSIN
# Sequence of Cytochrome P450 2C9 (Homo sapiens) (P11712 whole entry, looked up): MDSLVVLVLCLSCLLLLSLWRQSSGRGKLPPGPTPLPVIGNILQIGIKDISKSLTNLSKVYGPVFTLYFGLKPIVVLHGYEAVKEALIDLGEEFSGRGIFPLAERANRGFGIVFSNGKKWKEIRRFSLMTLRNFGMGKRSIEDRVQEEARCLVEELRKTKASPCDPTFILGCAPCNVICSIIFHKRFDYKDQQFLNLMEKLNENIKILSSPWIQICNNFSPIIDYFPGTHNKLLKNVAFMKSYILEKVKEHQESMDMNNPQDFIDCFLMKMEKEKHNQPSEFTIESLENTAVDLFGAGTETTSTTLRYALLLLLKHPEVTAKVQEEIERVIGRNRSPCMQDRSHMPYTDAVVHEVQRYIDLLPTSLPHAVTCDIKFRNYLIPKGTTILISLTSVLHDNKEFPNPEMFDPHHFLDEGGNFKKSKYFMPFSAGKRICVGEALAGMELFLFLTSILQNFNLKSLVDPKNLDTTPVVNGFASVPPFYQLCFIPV
# Sequence of Cytochrome P450 3A4 (Homo sapiens) (P08684 whole entry, looked up): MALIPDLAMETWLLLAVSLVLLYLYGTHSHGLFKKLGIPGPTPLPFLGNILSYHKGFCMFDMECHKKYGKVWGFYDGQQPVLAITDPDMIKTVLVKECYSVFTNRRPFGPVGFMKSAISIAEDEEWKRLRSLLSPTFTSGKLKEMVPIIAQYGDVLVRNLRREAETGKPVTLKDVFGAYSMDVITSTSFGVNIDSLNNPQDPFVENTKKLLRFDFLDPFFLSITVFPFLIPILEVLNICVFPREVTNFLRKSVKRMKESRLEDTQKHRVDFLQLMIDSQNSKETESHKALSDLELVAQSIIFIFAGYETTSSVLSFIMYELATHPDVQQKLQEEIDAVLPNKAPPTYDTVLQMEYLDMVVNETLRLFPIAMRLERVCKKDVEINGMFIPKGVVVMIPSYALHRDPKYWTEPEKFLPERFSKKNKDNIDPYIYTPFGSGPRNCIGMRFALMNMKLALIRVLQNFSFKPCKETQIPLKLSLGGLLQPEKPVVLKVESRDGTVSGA
# Sequence of Cytochrome P450 2C19 (Homo sapiens) (P33261 whole entry, looked up): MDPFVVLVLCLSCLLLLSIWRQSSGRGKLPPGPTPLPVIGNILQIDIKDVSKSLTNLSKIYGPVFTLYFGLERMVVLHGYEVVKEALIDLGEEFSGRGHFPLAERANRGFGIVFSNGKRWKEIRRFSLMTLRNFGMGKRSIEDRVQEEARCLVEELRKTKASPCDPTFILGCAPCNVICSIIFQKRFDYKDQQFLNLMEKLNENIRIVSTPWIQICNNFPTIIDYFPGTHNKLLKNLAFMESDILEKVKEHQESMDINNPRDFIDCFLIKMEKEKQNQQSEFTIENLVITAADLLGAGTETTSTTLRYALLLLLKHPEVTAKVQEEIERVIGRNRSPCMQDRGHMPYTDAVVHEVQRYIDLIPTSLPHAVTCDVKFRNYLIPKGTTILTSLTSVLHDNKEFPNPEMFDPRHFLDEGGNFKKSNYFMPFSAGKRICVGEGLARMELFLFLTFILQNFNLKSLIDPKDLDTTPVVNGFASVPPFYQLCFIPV
Compound,Potency [1],outcome [2],outcome [3],max activation [4],Potency [5],Potency [6],Potency [7],Potency [8],Potency [9],Potency [10],outcome [11],Potency [12],Potency [13],Potency [14],Potency [15]
c1cc(CN2CCCCC2)cc(OCCCNc2nc3ccccc3s2)c1,23.7 µM (active),inactive,inactive,2.06%,inactive,22.4 µM (active),3.89 µM (active),inactive,inactive,8.49 µM (active),,,,,
Cc1ccccc1C(=O)O,inactive,inactive,inactive,,,,inactive,inactive,inactive,inactive,inactive,30.1 µM (active),inactive,inactive,
CC1=CC(C)C(C=O)C(C)C1 (configuration not stated),inactive,inactive,inactive,,,,inactive,inactive,,inactive,inactive,,inactive,inactive,inactive
COc1cc(C(=O)N2CCOCC2)cc(OC)c1OC,inactive,inactive,inactive,-6.89% and 0.152%,inactive,inactive,inactive,inactive,inactive,inactive,inactive,inactive,inactive,inactive,
CCCCc1ccc(N)cc1,inactive,inactive,inactive,,,,,39.9 µM (active),44.8 µM (active),inactive,inactive,inactive,,,inactive
CCCCCCCCCCCCCCCCCCOCC(O)CO (configuration not stated),inactive,inactive,inactive,3.52%,inactive,inactive,inactive,inactive,inactive,inactive,inactive,inactive,,inactive,
C[C@H](O)C(=O)Nc1c(I)c(C(=O)NC(CO)CO)c(I)c(C(=O)NC(CO)CO)c1I,inactive,inactive,inactive,,inactive,inactive,inactive,,inactive,inactive,inactive,inactive,inactive,inactive,
CC1(C)SC(C)(C)SC(C)(C)S1,inactive,inactive,inactive,,,,inactive,,inactive,inactive,inactive,inactive,,inactive,
C=C(C)[C@@H]1CCC2=CC(=O)C[C@@H](C)[C@]2(C)C1,,inactive,inactive,,,,inactive,6.33 µM (active),39.9 µM (active),inactive,inactive,,inactive,inactive,inactive
CC(C)N1C(=O)c2ccccc2C1=O,,inactive,inactive,,,,inactive,inactive,inactive,inactive,inactive,inactive,35.6 µM (active),inactive,
OCc1ccccn1,inactive,inactive,inactive,-1.13%,inactive,inactive,inactive,inactive,inactive,inactive,inactive,inactive,inactive,inactive,
C/C=C1\C(=O)C[C@H]2[C@@H]3CCC4=CC(=O)CC[C@]4(C)[C@H]3CC[C@]12C,inactive,inactive,inactive,,,,inactive,6.2 µM (active),15.6 µM (active),,inactive,,inactive,inactive,
NC(CS)C(=O)O (configuration not stated),inactive,inactive,inactive,-0.0152%,inactive,inactive,inactive,inactive,inactive,inactive,inactive,,17.4 µM (active),inactive,inactive
Nc1nc(F)nc2c1ncn2[C@@H]1O[C@H](CO)[C@@H](O)[C@@H]1O,inactive,inactive,inactive,-2.35%,inactive,inactive,34.7 µM (active),,inactive,inactive,inactive,,inactive,inactive,inactive
CC(C)(C)CC(C)(C)N,inactive,inactive,inactive,,,,inactive,,inactive,inactive,inactive,inactive,,inactive,
